This is an account of results in PubChem BioAssay (NCATS).

“And” between values parts separate entries of the source, which are not always exact repeats. Identical values can stand only once. Inconclusive results are not listed. The source made the active and inactive calls. Unless noted, calls follow the shape of the dose curve; as a rule, active = well fitted curve in the direction sought with a large enough effect; inconclusive = small, poorly fitted or top-dose-only effect, or another doubt; inactive = no such curve, though single readings can be large; an effect the other way counts as inactive or inconclusive.

Experiment [1] addresses Cytochrome P450 2D6 (Homo sapiens) (UniProt P10635). Put plainly: Cytochrome P450 family 2 subfamily D member 6 (CYP2D6) small molecule antagonists: luciferase biochemical (cell-free) qHTS assay (AID 1645840; active = well fitted curve in the direction sought with a large enough effect in the repeat runs; an effect the other way counts as inactive or inconclusive; also: nearly all actives have a fitted effect of over 55% in size; also: potency is read from the fitted curve at half-maximal effect; as to activity change, negative = inhibition: % is scaled to controls: 0 for no effect and ±100 for the full control effect). The procedure, abridged:
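P450-Glo luminescent screen: recombinant CYP2D6 enzyme–proluciferin substrate mix preincubated with compound 10 min at room temperature, then NADPH regeneration added for 1 h at room temperature. Detection reagent added for 20 min; luciferin light read as relative luminescence units.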
(In general: qHTS replaces the single test concentration by a dilution series.)

Experiment [2] has as its target Cytochrome P450 2C9 (Homo sapiens) (UniProt P11712). Put plainly: Cytochrome P450 family 2 subfamily C member 9 (CYP2C9) small molecule antagonists: luciferase biochemical (cell-free) qHTS assay (AID 1645842; active = well fitted curve in the direction sought with a large enough effect in the repeat runs; an effect the other way counts as inactive or inconclusive; also: nearly all actives have a fitted effect of over 55% in size; also: potency is read from the fitted curve at half-maximal effect; as to activity change, negative = inhibition: % is scaled to controls: 0 for no effect and ±100 for the full control effect). The procedure, abridged: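 Luminescence, after 20 min with luciferin detection reagent, reflected CYP2C9 turnover during a 1 h NADPH-driven reaction at 37C. Enzyme-substrate mix contained 0.4% bovine serum albumin and was preincubated with compound 10 min at room temperature.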

For experiment [3], the target named is Papain (Carica papaya) (UniProt P00784). Put plainly: Primary qHTS assay for inhibitors of the protease papain (AID 1645873).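 Also: papain turnover of Z-FR-AMC read as the AMC fluorescence gain over 10 min.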 Also: potency is read from the fitted curve at half-maximal effect. As to activity change, negative = inhibition: % is scaled to controls: 0 for no effect and ±100 for the full control effect.
Experiment [4] in a line: Primary qHTS for inhibitors of nuclear receptor binding SET domain protein 2 (NSD2) in an isogenic RCH-ACV NSD2 p.E1099K mutant (9B) (AID 1645876). Also: nearly all actives have a fitted effect of over 70% in size. Also: potency is read from the fitted curve at half-maximal effect. As to activity change, negative = viability loss: % is scaled to controls: 0 for no effect and ±100 for the full control effect.
Experiment [5] in a line: Primary qHTS for inhibitors of nuclear receptor binding SET domain protein 2 (NSD2) in an RCH-ACV wild type WT cells (2C) (AID 1645877). Also: nearly all actives have a fitted effect of over 70% in size. Also: potency is read from the fitted curve at half-maximal effect.
In experiment [6] the target is Cytochrome P450 3A4 (Homo sapiens) (UniProt P08684). The experiment in a line: Cytochrome P450 family 3 subfamily A member 4 (CYP3A4) small molecule antagonists: luciferase qHTS assay (AID 1645841; active = well fitted curve in the direction sought with a large enough effect in the repeat runs; an effect the other way counts as inactive or inconclusive; also: nearly all actives have a fitted effect of over 45% in size). The procedure, abridged:
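Luminescent CYP3A4 activity readout: compounds plus enzyme-substrate mix 10 min at room temperature, reaction started with NADPH regenerating system for 1 h, stopped with detection reagent, read after 20 min. Ketoconazole served as control.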

The target in experiment [7] is Catechol O-methyltransferase (Homo sapiens) (UniProt P21964). The experiment in a line: Confirmatory Screen for Target Class Profiling of Small Molecule Inhibitors of Methyltransferases (AID 1745852; calls by dose curve). Particulars: MTase-Glo luminescence, SAH detection, recombinant enzyme; measured here: COMT max response; stronger effect = lower value.
Experiment [8] has as its target Guanidinoacetate N-methyltransferase (Homo sapiens) (UniProt Q14353). The description is as above. To be noted: MTase-Glo luminescence, SAH detection, recombinant enzyme.
Experiment [9] addresses Nicotinamide N-methyltransferase (Homo sapiens) (UniProt P40261). The description is as above. Particulars: MTase-Glo luminescence, SAH detection, recombinant enzyme; measured here: NNMT max response; stronger effect = lower value.
Experiment [10] addresses Phenylethanolamine N-methyltransferase (Homo sapiens) (UniProt P11086). The description is as above. Particulars: MTase-Glo luminescence, SAH detection, recombinant enzyme; measured here: PNMT max response; stronger effect = lower value.
The target of experiment [11] is Rap guanine nucleotide exchange factor 3 (Homo sapiens) (UniProt O95398). Put plainly: Confirmatory qHTS for agonist of cAMP-regulated guanine nucleotide exchange factor 3 (EPAC1) (AID 1645881).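 Also: EPAC1 catalysed release of BODIPY-GDP from Rap1B seen as fluorescence loss; 100% = effect of cAMP agonist control; nearly all actives have a fitted effect of over 75% in size.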
The target of experiment [12] is Rap guanine nucleotide exchange factor 4 (Homo sapiens) (UniProt Q8WZA2). The experiment in a line: Confirmatory qHTS for agonist of cAMP-regulated guanine nucleotide exchange factor 4 (EPAC2) (AID 1645884).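 Also: nucleotide exchange releases bodipy-GDP from Rap1 and this lowers its fluorescence; % is scaled to controls: 0 for no effect and ±100 for the full control effect; nearly all actives have a fitted effect of over 65% in size.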
Experiment [13] has the same target. Put plainly: Confirmatory qHTS for antagonist of cAMP-regulated guanine nucleotide exchange factor 4 (EPAC2) (AID 1645885). Also: nearly all actives have a fitted effect of over 25% in size. Also: potency is read from the fitted curve at half-maximal effect.
For experiment [14], the target named is N-terminal Xaa-Pro-Lys N-methyltransferase 1 (Homo sapiens) (UniProt Q9BV86). Put plainly: Confirmatory qHTS for Inhibitors of N-terminal methyltransferase 1 (NTMT1): MTaseGlo Assay (AID 1645874). Also: potency is read from the fitted curve at half-maximal effect; nearly all actives have a fitted effect of over 65% in size. Particulars: NTMT1 enzyme, MTase-Glo SAH luminescence. An outline of the steps:
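qHTS format: NTMT1 125 nM, SAM 100 uM, peptide SPKRIA 1 uM final; 15 min compound preincubation, 30 min reaction at room temperature. MTase-Glo luminescence.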

Experiment [15] has as its target Rap guanine nucleotide exchange factor 3 (Homo sapiens) (UniProt O95398). The experiment in a line: Confirmatory qHTS for antagonist of cAMP-regulated guanine nucleotide exchange factor 3 (EPAC1) (AID 1645880).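 Also: plate controls were DMSO only for no effect and full effect of the ATA control for full effect; nearly all actives have a fitted effect of over 55% in size.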 The procedure, abridged: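 Nucleotide exchange uses 100 nM EPAC1, 250 nM RAP1B-BODIPY-GDP and 50 uM GDP, with compounds in a concentration-titration series. After 5 min at room temperature, fluorescence (480 nm ex/540 nm em) is read every 5 min for 30 min. Data are normalized to control ATA and DMSO.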

Chain of Papain (Carica papaya) (P00784 whole entry, looked up, the tested form may be a part): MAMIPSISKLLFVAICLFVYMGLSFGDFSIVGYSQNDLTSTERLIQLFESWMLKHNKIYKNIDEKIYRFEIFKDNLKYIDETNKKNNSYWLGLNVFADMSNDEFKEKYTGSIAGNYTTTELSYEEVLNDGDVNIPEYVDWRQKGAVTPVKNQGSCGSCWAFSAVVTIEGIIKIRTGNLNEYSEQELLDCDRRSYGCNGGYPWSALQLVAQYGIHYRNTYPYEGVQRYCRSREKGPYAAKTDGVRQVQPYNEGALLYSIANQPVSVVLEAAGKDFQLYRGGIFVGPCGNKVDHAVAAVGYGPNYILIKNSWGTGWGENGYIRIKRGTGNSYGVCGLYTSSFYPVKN
Chain of Catechol O-methyltransferase (Homo sapiens) (P21964 whole entry, looked up): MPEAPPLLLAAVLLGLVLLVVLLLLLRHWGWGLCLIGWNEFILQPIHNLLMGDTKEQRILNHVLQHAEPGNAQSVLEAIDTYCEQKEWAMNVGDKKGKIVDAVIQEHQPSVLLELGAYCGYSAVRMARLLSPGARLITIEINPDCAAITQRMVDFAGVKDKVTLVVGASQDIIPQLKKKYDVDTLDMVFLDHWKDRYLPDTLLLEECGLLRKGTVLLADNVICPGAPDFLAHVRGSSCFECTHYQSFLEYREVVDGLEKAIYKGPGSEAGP
Chain of Cytochrome P450 3A4 (Homo sapiens) (P08684 whole entry, looked up): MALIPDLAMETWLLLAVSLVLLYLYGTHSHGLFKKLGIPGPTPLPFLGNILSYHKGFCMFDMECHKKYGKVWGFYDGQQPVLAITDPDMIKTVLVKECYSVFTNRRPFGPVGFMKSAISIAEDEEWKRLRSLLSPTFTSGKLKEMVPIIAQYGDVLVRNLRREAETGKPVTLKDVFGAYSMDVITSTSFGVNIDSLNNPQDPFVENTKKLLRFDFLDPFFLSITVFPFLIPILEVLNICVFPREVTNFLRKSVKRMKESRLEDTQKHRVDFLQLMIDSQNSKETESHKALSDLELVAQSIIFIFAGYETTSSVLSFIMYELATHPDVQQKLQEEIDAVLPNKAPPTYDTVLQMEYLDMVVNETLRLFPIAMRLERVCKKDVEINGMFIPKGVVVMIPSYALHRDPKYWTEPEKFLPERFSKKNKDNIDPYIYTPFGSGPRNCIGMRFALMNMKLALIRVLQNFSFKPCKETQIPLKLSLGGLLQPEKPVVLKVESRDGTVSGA
Chain of Nicotinamide N-methyltransferase (Homo sapiens) (P40261 whole entry, looked up): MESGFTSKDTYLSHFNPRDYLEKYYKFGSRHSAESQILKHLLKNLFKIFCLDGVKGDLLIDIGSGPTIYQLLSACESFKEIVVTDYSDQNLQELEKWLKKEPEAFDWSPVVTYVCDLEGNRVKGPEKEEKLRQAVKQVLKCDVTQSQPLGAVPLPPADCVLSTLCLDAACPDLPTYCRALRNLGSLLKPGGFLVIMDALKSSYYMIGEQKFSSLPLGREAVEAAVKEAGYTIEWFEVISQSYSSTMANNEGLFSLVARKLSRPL
Chain of Cytochrome P450 2C9 (Homo sapiens) (P11712 whole entry, looked up): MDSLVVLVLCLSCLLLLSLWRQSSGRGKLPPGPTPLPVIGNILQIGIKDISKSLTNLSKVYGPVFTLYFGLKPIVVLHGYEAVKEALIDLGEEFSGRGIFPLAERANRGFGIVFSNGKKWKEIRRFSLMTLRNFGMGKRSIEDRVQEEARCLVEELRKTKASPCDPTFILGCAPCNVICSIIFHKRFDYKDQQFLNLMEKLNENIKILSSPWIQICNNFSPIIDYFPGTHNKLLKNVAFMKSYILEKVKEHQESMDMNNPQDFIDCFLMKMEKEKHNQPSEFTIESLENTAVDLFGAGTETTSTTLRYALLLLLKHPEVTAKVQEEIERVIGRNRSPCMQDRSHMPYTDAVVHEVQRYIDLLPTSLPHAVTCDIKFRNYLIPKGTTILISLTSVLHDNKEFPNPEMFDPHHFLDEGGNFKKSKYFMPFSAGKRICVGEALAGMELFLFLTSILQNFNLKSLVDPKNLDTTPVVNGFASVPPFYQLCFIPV
Chain of Rap guanine nucleotide exchange factor 4 (Homo sapiens) (Q8WZA2 whole entry, looked up): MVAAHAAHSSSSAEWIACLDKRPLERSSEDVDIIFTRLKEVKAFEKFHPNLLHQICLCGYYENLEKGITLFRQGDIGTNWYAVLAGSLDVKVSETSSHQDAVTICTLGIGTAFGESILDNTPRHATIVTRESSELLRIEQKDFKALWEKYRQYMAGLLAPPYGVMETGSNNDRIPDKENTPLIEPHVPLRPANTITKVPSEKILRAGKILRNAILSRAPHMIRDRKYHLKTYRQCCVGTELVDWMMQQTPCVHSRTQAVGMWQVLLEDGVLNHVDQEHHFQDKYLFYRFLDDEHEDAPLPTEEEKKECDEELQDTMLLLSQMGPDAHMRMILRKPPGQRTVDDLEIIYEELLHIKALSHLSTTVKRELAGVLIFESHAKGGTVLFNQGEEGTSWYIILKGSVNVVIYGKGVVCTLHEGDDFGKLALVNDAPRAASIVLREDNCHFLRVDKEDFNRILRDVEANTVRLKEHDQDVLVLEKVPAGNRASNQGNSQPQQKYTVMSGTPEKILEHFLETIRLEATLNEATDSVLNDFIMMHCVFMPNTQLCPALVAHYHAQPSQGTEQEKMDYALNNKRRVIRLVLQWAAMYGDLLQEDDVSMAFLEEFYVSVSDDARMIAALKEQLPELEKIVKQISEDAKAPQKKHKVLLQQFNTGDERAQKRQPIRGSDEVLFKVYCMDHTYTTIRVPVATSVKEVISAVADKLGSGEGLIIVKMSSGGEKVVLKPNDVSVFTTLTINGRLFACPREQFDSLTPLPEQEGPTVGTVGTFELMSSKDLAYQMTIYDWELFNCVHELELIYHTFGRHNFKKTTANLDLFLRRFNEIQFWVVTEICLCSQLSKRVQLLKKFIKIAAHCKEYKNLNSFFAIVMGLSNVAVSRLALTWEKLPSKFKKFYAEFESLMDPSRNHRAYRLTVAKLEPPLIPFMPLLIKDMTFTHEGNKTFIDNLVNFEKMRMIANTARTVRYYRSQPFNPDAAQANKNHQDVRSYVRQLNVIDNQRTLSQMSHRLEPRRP
Chain of Phenylethanolamine N-methyltransferase (Homo sapiens) (P11086 whole entry, looked up): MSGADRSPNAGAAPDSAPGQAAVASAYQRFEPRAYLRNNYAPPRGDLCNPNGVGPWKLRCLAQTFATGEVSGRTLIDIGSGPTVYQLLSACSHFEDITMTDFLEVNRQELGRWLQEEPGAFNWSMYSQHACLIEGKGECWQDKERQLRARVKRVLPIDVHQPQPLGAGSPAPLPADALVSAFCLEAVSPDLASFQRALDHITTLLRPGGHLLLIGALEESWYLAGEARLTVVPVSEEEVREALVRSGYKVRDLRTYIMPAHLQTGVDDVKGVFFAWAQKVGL
Chain of Cytochrome P450 2D6 (Homo sapiens) (P10635 whole entry, looked up): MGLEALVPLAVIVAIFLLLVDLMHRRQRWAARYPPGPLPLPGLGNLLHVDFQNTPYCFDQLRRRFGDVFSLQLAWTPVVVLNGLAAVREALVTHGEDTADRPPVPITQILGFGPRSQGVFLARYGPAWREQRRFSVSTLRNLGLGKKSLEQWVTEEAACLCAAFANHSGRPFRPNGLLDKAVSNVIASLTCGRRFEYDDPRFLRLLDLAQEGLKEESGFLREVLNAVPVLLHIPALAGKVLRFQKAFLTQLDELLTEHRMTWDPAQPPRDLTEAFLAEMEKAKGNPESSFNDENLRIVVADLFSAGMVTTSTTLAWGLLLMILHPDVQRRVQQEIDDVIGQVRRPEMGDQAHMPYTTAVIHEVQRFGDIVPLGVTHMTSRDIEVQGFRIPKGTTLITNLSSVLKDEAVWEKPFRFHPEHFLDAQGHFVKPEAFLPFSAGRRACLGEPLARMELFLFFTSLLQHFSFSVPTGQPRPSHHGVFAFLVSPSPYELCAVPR
Chain of Rap guanine nucleotide exchange factor 3 (Homo sapiens) (O95398 whole entry, looked up): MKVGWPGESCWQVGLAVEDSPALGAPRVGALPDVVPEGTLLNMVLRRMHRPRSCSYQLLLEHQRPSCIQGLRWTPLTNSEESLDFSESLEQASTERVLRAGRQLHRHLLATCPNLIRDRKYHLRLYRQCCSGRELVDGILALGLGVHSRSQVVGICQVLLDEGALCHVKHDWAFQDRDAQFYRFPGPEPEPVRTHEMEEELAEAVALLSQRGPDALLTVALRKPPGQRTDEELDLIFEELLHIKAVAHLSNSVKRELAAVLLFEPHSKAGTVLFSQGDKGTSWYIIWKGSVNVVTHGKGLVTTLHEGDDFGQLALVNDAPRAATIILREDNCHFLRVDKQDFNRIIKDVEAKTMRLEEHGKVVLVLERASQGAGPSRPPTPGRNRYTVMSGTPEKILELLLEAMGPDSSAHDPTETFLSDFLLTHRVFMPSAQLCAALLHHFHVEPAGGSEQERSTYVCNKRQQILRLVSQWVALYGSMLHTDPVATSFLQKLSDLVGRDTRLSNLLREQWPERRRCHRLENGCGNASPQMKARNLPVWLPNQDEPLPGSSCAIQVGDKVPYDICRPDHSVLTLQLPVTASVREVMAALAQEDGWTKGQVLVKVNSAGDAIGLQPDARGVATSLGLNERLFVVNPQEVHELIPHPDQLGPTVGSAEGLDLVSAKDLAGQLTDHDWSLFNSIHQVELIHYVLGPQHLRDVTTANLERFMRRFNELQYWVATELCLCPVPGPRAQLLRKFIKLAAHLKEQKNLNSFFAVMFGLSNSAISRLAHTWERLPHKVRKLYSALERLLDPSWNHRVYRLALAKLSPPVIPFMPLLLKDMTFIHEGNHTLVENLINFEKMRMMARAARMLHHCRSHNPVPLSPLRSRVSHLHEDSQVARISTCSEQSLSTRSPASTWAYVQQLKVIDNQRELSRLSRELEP
Chain of N-terminal Xaa-Pro-Lys N-methyltransferase 1 (Homo sapiens) (Q9BV86 whole entry, looked up): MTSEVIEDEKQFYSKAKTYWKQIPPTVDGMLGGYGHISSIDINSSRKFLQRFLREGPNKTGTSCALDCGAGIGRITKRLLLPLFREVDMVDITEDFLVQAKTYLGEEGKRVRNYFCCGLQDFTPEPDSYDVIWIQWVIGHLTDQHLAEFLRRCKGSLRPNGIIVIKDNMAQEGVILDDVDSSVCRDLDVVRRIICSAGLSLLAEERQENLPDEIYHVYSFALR

Turning to `CN1CCC[C@@H]1Cc1c[nH]c2ccc(CCS(=O)(=O)c3ccccc3)cc12`, the Potency in experiment [1] and in experiment [2] was 13.8 µM (active) each time. Moreover, the Potency result in experiment [3], in [4] and in experiment [5] was “inactive” throughout.
In the case of `CN(C)CCC=C1c2ccccc2CCc2ccccc21`, the Potency in experiment [1] was 5.49 µM (active) and 9.52 µM (active). The Potency entry in [2] and in [3] was “inactive” each time.
Consider `Cc1cc(CC(=O)O)n(C)c1C(=O)c1ccc(Cl)cc1`, for which the Potency result in experiment [1] and in [2] was “inactive” each time.
Take `C#CCN(C)Cc1ccccc1`: the Potency entry in experiment [1], in experiment [2], in experiment [3], in experiment [4] and in experiment [5] was “inactive” throughout.
Consider `Cc1cc2c(cc1S(N)(=O)=O)S(=O)(=O)CCC2`, for which the Potency result in [1], in [2], in [4] and in experiment [5] was “inactive” in each case. In [6], the outcome was “inactive”.
Consider `OCC(O)CN1CCN(c2ccccc2)CC1` (stereo not drawn), for which the Potency entry in [1], in experiment [2], in [4] and in experiment [5] was “inactive” throughout. Also, in experiment [6], the outcome was “inactive”.
As for `CS(=O)(=O)c1ccc([C@@H](O)[C@@H](CF)NC(=O)C(Cl)Cl)cc1`, the Potency result in [1] and in experiment [2] was “inactive” each time.
For the molecule `Nc1ccc(S(=O)(=O)Nc2ccc(Cl)nn2)cc1`, the Potency entry in [1] is “inactive”.
`CN1CCN(C2Cc3ccccc3Sc3ccc(Cl)cc32)CC1` (stereo not drawn): the Potency in experiment [1] was 0.121 µM (active); in experiment [2] it was 8.49 µM (active). For the same molecule, the Potency entry in experiment [3] was “inactive”. The activity in experiment [7] was 14.6%; in experiment [9] it was -22.8%; in [10], 8.62%. Moreover, the activity change, negative = inhibition in experiment [8] (at 57.3 µM (top of the series)) turned out to be 8.35%.
Regarding `CCN(CC)C(C)CN1c2ccccc2Sc2ccccc21` (stereo not drawn), the figures for the Potency in experiment [1] and in experiment [13] were 19.5 µM (active) and 55.5 µM (active), respectively. In addition, the Potency result in experiment [2], in experiment [3], in experiment [4], in experiment [5], in experiment [11] and in experiment [12] was “inactive” in each case.
With `[Cl][In]([Cl])[Cl]`, the Potency entry in experiment [1] is “inactive”. Moreover, in experiment [6], the outcome is “inactive”. Also, the Potency in experiment [14] is 4.91 µM (active); in experiment [4], 24.3 µM (active).
For `CCN(CC)CCNC(=O)c1cc(Cl)c(N)cc1OC`, the Potency in [1] is 15.5 µM (active). The outcome in experiment [6] is “inactive”. Moreover, the Potency result in [2], in [3], in experiment [4] and in experiment [5] was “inactive” throughout.
In the case of `c1ccc2c(CC3=NCCN3)cccc2c1`, the Potency in experiment [1] was 15.5 µM (active). The outcome in experiment [6] was “inactive”. The Potency entry in [2] and in experiment [4] was “inactive” throughout.
On to `C[C@](N)(Cc1ccc(O)cc1)C(=O)O`, for which the activity change, negative = inhibition in experiment [1] was 8.94% [at 4.83 µM] (inactive); in [2], 1.65% [at 4.83 µM] (inactive). Besides, in experiment [3], the Potency entry was “inactive”. In addition, in experiment [4], the activity change, negative = viability loss is -3.71% [at 4.96 µM] (inactive). For the same molecule, in experiment [5], the outcome is “inactive [at 4.96 µM]”.
For `C[C@@H]1CC[C@@]2(OC1)O[C@H]1C[C@H]3[C@@H]4CC[C@H]5C[C@@H](O)CC[C@]5(C)[C@H]4CC(=O)[C@]3(C)[C@H]1[C@@H]2C`, the activity change, negative = inhibition was 8.49% [at 4.83 µM] (inactive) in [1], 37% [at 4.83 µM] (inactive) in experiment [6] and 5.2% [at 4.83 µM] (inactive) in experiment [2]. Also, the activity change, negative = viability loss in experiment [4] was -10.8% [at 4.96 µM] (inactive). Further, in experiment [5], the outcome was “inactive [at 4.96 µM]”.
Take `CN1CCCCC1CCN1c2ccccc2Sc2ccc(S(C)=O)cc21` (stereo not drawn): the Potency in experiment [1] was 0.0219 µM (active). For the same molecule, the Potency result in experiment [2] was “inactive”.
`CN(C)CC[C@@H](c1ccc(Cl)cc1)c1ccccn1`: the Potency in experiment [1] was 9.52 µM (active). Also, the Potency entry in experiment [2], in experiment [3], in [4] and in experiment [5] was “inactive” throughout. The figures for the activity in experiment [7], in [9] and in experiment [10] were -1.71%, -7.31% and -1.72%, respectively. Further, the activity change, negative = inhibition in experiment [8] (at 57.3 µM (top of the series)) amounted to 2.46%.
`CC(C)(C)C(=O)C(Oc1ccc(Cl)cc1)n1ccnc1` (stereo not drawn): the Potency in experiment [1] is 17.4 µM (active).
Consider `O=C(O)[C@@H]1CSCN1`, for which the Potency entry in experiment [1], in experiment [2], in experiment [4] and in [5] was “inactive” in each case. The outcome in [6] was “inactive”.
For the molecule `NC(CSCC(=O)O)C(=O)O` (stereo not drawn), the Potency entry in experiment [1] and in [2] was “inactive” each time.
For the molecule `O=c1[nH]c(=O)c2[nH]c(=O)[nH]c2[nH]1`, the results for the activity change, negative = inhibition in [1] and in experiment [2] were 4.14% [at 11.5 µM] (inactive) and 8.18% [at 11.5 µM] (inactive), respectively.
On to `CCN(CC)CCSC(=O)C(c1ccccc1)c1ccccc1`, for which the Potency in [1] is 5.49 µM (active); in experiment [2] it was 13.8 µM (active).
As for `C[C@H](N)[C@H](O)c1cccc(O)c1`, the Potency result in experiment [1], in experiment [4] and in experiment [5] was “inactive” throughout. For the same molecule, the outcome in [6] was “inactive”.
Turning to `Cc1c(O)cccc1C(=O)N[C@@H](CSc1ccccc1)[C@H](O)CN1C[C@H]2CCCC[C@H]2C[C@H]1C(=O)NC(C)(C)C`, the Potency in experiment [1] was 3.47 µM (active); in experiment [2] it was 15.5 µM (active); in experiment [4] it was 15 µM (active); in experiment [5], 16.8 µM (active). The Potency entry in experiment [3] is “inactive”.
As to `CNC(=O)Oc1ccc2c(c1)[C@]1(C)CCN(C)[C@@H]1N2C`, the Potency in experiment [1] was 0.977 µM (active). In addition, the Potency entry in experiment [2], in experiment [3], in [4], in experiment [5], in [15] and in [11] was “inactive” each time. Also, the Potency result in [12] and in experiment [13] was “inactive” throughout.
As to `CN(N=O)C(=O)N[C@@H]1[C@@H](O)[C@H](O)[C@@H](CO)O[C@@H]1O`, the Potency result in experiment [1], in experiment [2], in experiment [4] and in experiment [5] was “inactive” throughout. The outcome in experiment [6] is “inactive”.
`C[C@H](NC(CCc1ccccc1)C(=O)O)C(=O)N1CCC[C@H]1C(=O)O` (stereo partly drawn): the Potency result in experiment [1], in experiment [2], in [3], in [4] and in [5] was “inactive” each time.
`CN(C)CCN(Cc1ccccc1)c1ccccn1`: the Potency in experiment [1] is 0.174 µM (active). In experiment [2], the Potency entry is “inactive”.
As to `CCN(CC)CCCC(C)Nc1c2ccc(Cl)cc2nc2ccc(OC)cc12` (stereo not drawn), the Potency in [1] was 0.0776 µM (active); in experiment [3], 17.8 µM (active); in experiment [4], 7.42 µM (active); in experiment [5], 5.25 µM (active). The Potency entry in [2], in [15], in experiment [11] and in experiment [13] was “inactive” each time. For the same molecule, the activity was -1.98% and -3.74% in experiment [7]; -11.3% and -15.1% in experiment [9]; 3.56% and -4.16% in experiment [10]. In addition, the activity change, negative = inhibition was -0.149% in [8] (at 29.8 µM (top of the series)) and 2.96% in experiment [8] (at 57.3 µM (top of the series)).
